Reference: PubChem BioAssay (NCATS)
Records with an inconclusive call do not appear. Calls of active or inactive are those of the source. The call rests on the fitted dose curve; in most records, active means well fitted inhibition curve with a large enough effect; inconclusive means small, poorly fitted or top-dose-only effect; inactive means no such curve, though single readings can be large or run the other way.

test: qHTS assay for measurement of the activity of small molecule inhibitors on Zika virus induced Caspase-3 activity in human iPSC derived neural progenitor cells (hNPCs) (AID 1224857); settings: hNPCs ZIKV-induced caspase-3/7, Caspase-Glo luminescence, 6 h; series mostly up to 45.7 µM; activity change, negative = inhibition: at the top concentration; further: nearly all actives have a fitted effect of over 65% in size
Text: National Center for Advancing Translational Sciences [NCATS]
Johns Hopkins University School of Medicine
Increase in the Caspase-3 activity indicates an activation of apoptosis cell death pathway caused by Zika virus infection in certain types of neuronal cells including human neural progenitor cells (hNPCs), astrocytes, and astrocytoma cell line (SNB-19). This cell-based caspase-3 activity assay measures the increased caspase-3 activity in the human iPSC derived neural progenitor cells (hNPCs) after a 6-hour Zika virus infection with a luminescence readout. A decrease in the luminescence signal in this assay by small molecule treatment indicates an inhibitory effect of that small molecule on the Zika virus induced caspase-3 activity that may correlate with its effect on reduction of Zika virus caused cell death.
The medium for hNPCs consists of DMEM/F12, N2 supplement (ThermoFisher, Cat.# 17502048), NEAA (ThermoFisher, Cat. # 11140050), 2 ug/ml heparin, 2 uM cyclopamine, and B27 (ThermoFisher, Cat. # 17504044). A Caspase-Glo 3/7 assay kit (catalog number G8092; Promega, Madison, WI) was used to detect caspase-3 activity induced by Zika virus infection in human cells. The reagent mixture was reconstituted as described in the protocol from the manufacturer. Polystyrene tissue culture treated and PDL coated white plates were obtained from Greiner Bio-One (Monroe, NC). Cells were seeded in 384- or 1536-well assay plates and cultured at 37 C with 5% CO2 for 16 to 20 hours. The typical cell seeding density in the 1536-well plate assay is 350 cells/well in 3 ul medium for hNPCs in tissue culture treated plates. Compounds were added to cells and incubated for one hour before addition of ZIKV solution to cells (2 FFU/cell). After incubation at 37 C with 5% CO2 for 6 hours, the reagent mixture of Caspase-Glo 3/7 assay kit was added to each well, followed by incubation at room temperature for 30 minutes. The luminescence intensity of the assay plates was measured using a ViewLux plate reader (PerkinElmer). Data were normalized by using the cell-containing wells without ZIKV as a negative control (0% induction of caspase 3/7 activity) and wells containing ZIKV infected cells (Caspase-3 activity induced) as a positive control (100% induction of caspase 3 activity). The percentage inhibitions of the increased Caspase-3 activity by small molecule inhibitors were then calculated.
Potency means the concentration at half of the fitted maximal effect.

| SMILES | activity change, negative = inhibition | Potency |
| --- | --- | --- |
| COc1ccc(C(=O)c2c(C)n(CCN3CCOCC3)c3cc(I)ccc23)cc1 | 50% (inactive) |  |
| Oc1ccc2c3c1O[C@H]1c4[nH]c5c(c4C[C@@]4(O)[C@@H](C2)N(CC2CC2)CC[C@]314)C[C@@]1(O)[C@H]2Cc3ccc(O)c4c3[C@@]1(CCN2CC1CC1)[C@H]5O4 | 14.1% (inactive) |  |
| C=CCC1=C(C)C(OC(=O)C2C(C=C(C)C)C2(C)C)CC1=O (stereo not given) | 57.9% [at 92.8 µM] (inactive) |  |
| CC(O)=C(C#N)C(=O)Nc1cc(Br)ccc1Br | 37.9% (inactive) |  |
| O=[N+]([O-])/N=C1\NCCN1Cc1ccc(Cl)nc1 | 2.56% (inactive) |  |
| COc1ccc2c(c1)CN(C)CC2c1ccc(Cl)c(Cl)c1 (stereo not given) | 156% (inactive) |  |
| COC(C)(C)CCCC(C)C/C=C/C(C)=C/C(=O)OC(C)C (stereo not given) | -3.17% (inactive) |  |
| C=C[C@@H]1CN2CCC1C[C@H]2[C@H](O)c1ccnc2ccccc12 (stereo not given in full) | 17.2% (inactive) |  |
| CC=C(C)C(=O)O[C@H]1C(C)=C2[C@@H]3OC(=O)[C@@](C)(O)[C@@]3(O)[C@@H](OC(=O)CCC)C[C@](C)(OC(C)=O)[C@@H]2[C@@H]1OC(=O)CCCCCCC | -3.34% (inactive) |  |
| COc1ccc2c(c1)[C@]13CCCCC1C(C2)N(C)CC3 (stereo not given in full) | 42.4% (inactive) |  |
| O=S(=O)(O)C(F)(F)C(F)(F)C(F)(F)C(F)(F)F | -9.72% [at 92.8 µM] (inactive) |  |
| C=C[C@@H]1CN2CCC1C[C@@H]2[C@@H](O)c1ccnc2ccccc12 (stereo not given in full) | -3.39% (inactive) |  |
| CC(=O)NCCc1c[nH]c2ccccc12 | 1.44% (inactive) |  |
| C[C@@H]1[C@H](O)[C@@H](C)C=CC=CCCC=CC=CC=CC=C[C@H](O[C@H]2O[C@@H](C)[C@H](O)[C@@H](N)[C@@H]2O)CC2O[C@](O)(C[C@@H](O)[C@H](O)CC[C@@H](O)C[C@@H](O)C[C@@H](O)CC(=O)O[C@H]1C)C[C@H](O)[C@H]2C(=O)O | -7.87% (inactive) |  |
| O=C(Oc1ccc([N+](=O)[O-])cc1)N1CCN(Cc2cccc(Oc3ccccc3)c2)CC1 | 17.6% (inactive) |  |
| CC[C@@H]1C(=O)OC[C@@H]1Cc1cncn1C |  | inactive |
| C=CCN1CC[C@]23CCCCC2[C@H]1Cc1ccc(O)cc13 (stereo not given in full) | -24.6% (inactive) |  |
| C[C@@H]1O[C@@H](O[C@@H]2C=C3CC[C@@H]4[C@@H](CC[C@]5(C)[C@H](c6ccc(=O)oc6)CC[C@@]45O)[C@@]3(C)CC2)[C@H](O)[C@H](O)[C@H]1O | -18.7% (inactive) |  |
| O=[N+]([O-])c1ncc[nH]1 | -15.1% (inactive) |  |
| O=c1cccc2n1CC1CNC[C@H]2C1 | 24.2% (inactive) |  |

| SMILES | activity change, negative = inhibition | Potency |
| --- | --- | --- |
| O=S(=O)(O)C(F)(F)C(F)(F)C(F)(F)C(F)(F)C(F)(F)C(F)(F)C(F)(F)C(F)(F)F | -4.15% [at 92.8 µM] (inactive) |  |
| CCN(CC)C(=O)c1ccc(C2=CC3(CCNCC3)Oc3cccc(O)c32)cc1 | 6.95% (inactive) |  |
| C=C1C[C@H]2[C@H]3CCC(=O)[C@@]3(C)CC[C@@H]2[C@@]2(C)C=CC(=O)C=C12 | 13.4% (inactive) |  |
| CC(C)[C@H]1CN[C@H](C(=O)O)[C@H]1CC(=O)O | 7.76% (inactive) |  |
| CC(C)NC(C)Cc1ccc(I)cc1 (stereo not given) | 0.646% (inactive) |  |
| c1cc2ccc3cccc4ccc(c1)c2c34 | -2.08% [at 92.8 µM] (inactive) |  |
| CC(N[C@H]1C[C@H]1c1ccccc1)c1ccc2c(c1)OCCO2 (stereo not given in full) | -13.1% (inactive) |  |
| Cc1c(C(=O)Nc2cccc(C(F)(F)F)c2)cc(-c2ccccc2)n1CCCN1CCOCC1 | 1.5% (inactive) |  |
| CC(=Cc1csc(C)n1)[C@@H]1C[C@H]2O[C@]2(C)CCC[C@H](C)[C@@H](O)[C@@H](C)C(=O)C(C)(C)[C@@H](O)CC(=O)O1 | 6.99% (inactive) |  |
| C[N+](C)(C)CC(=O)O |  | inactive |
| COc1ccc(CC2NCCc3cc(OC)c(OC)cc32)cc1OC (stereo not given) | 1.53% (inactive) |  |
| C[C@]12COC(=O)C[C@@H]1CC[C@@H]1[C@H]2CC[C@@]2(C)[C@H]1CC[C@]2(C)O | 22.7% (inactive) |  |
| C[C@]12CC[C@H](O)CC1=CC[C@H]1[C@H]3CCC(=O)[C@@]3(C)CC[C@@H]12 | 7.19% (inactive) |  |
| CC(C)Oc1cccnc1N(C)C1CCN(Cc2ccccc2)CC1 | 8.75% (inactive) |  |
| Cc1ccccc1-n1c(Cn2cnc3c(N)ncnc32)nc2cccc(C)c2c1=O | 75.8% (inactive) |  |
| CC(C)N[C@@H]1CCn2c(=O)[nH]c3cccc(c32)[C@@H]1O |  | 16.6 µM (active) |
| COC1=CC(C)=C[C@@H](C)[C@@H](O)[C@@H](C)CC(C)=CC=C[C@H](OC)[C@H]([C@@H](C)[C@@H](O)[C@H](C)[C@@]2(O)C[C@@H](O)[C@H](C)[C@@H](C(C)C)O2)OC1=O | 19.4% (inactive) |  |
| CCC(=O)OC1CCC2C3CCC4=CC(=O)CC[C@@]4(C)C3CC[C@]12C (stereo not given in full) | 62.8% (inactive) |  |
| CC(=O)[C@H]1CCC2C3CC[C@H]4C[C@H](O)CC[C@]4(C)C3CC[C@@]21C (stereo not given in full) | 35.9% (inactive) |  |
| O=C(Nc1ccccc1-c1ccc(Cl)cc1)c1cccnc1Cl | 11.3% [at 92.8 µM] (inactive) |  |
